Laboratory results taken from PubChem BioAssay (Tox21).
Inconclusive results are not listed. Calls of active or inactive are those of the source. Unless noted, calls come from the whole dose curve.

How the values were obtained:
[1] = Nuclear factor erythroid 2-related factor 2/antioxidant responsive element (Nrf2/ARE) small molecule agonists: luciferase reporter gene qHTS assay in human keratinocytes (AID 1919969); note: nearly all actives have a fitted effect of over 35% in size; note: potency is the fitted concentration of half-maximal effect
[2] = target: Gonadotropin-releasing hormone receptor (Homo sapiens) (UniProt P30968); experiment: Human gonadotropin-releasing hormone receptor (GnRHR) small molecule agonists, calcium flux assay in GnRHR-HEK293 cells (AID 1920063); note: nearly all actives have a fitted effect of over 35% in size; note: potency is the fitted concentration of half-maximal effect
In short: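 HEK293 cells stably expressing human GnRHR were plated 18 h at 37 °C, loaded with calcium dye 1 h at 37 °C, then given compound in agonist mode; fluorescence (Ex/Em 480/540) read kinetically for 3 min at 1 s intervals.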

[3] = G protein-coupled receptor (GPCR) small molecule agonists, calcium flux assay: HEK293 wild type cell line counter screen (AID 1920065); note: potency is the fitted concentration of half-maximal effect
In short: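 Cells were plated and cultured 18 h at 37 C/5% CO2, then loaded with calcium dye for 1 h at 37 C. Compounds in DMSO were pin-transferred in agonist mode, and fluorescence (Ex/Em 480/540) was read kinetically for 3 min at 1 s intervals.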

[4] = p53 small molecule agonists, cell-based qHTS assay with human liver microsomes (AID 1963577)
In short: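 p53RE-bla cells, 4,000/well, compound added after 5 h, with human liver microsomes 0.5 mg/mL and NADPH 0.5 mg/mL final; 16 h at 37 C, then LiveBLAzer 2 h RT, fluorescence.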

[5] = p53 small molecule agonists, cell-based qHTS assay with rat liver microsomes (AID 1963578)
In short: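 p53RE-bla cells, 4,000/well, pre-incubated 5 h, then given compounds plus rat liver microsomes (0.5 mg/mL final) and NADPH (0.5 mg/mL final). Incubation 16 h at 37 C; beta-lactamase reporter read by LiveBLAzer fluorescence after 2 h at room temperature.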

[6] = p53 small molecule agonists, cell-based qHTS assay with human liver microsomes: qHTS cell viability counter screen (AID 1963579); note: nearly all actives have a fitted effect of over 45% in size; note: potency is the fitted concentration of half-maximal effect
In short: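 p53RE-bla cells, 4,000/well, dosed 5 hours after plating, with human liver microsomes (0.5 mg/mL final) plus NADPH (0.5 mg/mL final), 16 hours at 37 C. Viability read as CellTiter-Glo luminescence after 30 min at room temperature.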

[7] = p53 small molecule agonists, cell-based qHTS assay (AID 1963582; active = well fitted activation curve with a large enough effect in the signal ratio in the repeat runs, not every such curve was filed as active; the % refers to the signal ratio)
In short: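 p53RE-bla beta-lactamase reporter cells rested 5 h at 37 C/5% CO2, then received compounds in DMSO by pin transfer and were incubated 16 h at 37 C. LiveBLAzer B/G FRET substrate was loaded for 2 h at room temperature before fluorescence reading.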

[8] = target: 5-hydroxytryptamine receptor 2A (Homo sapiens) (UniProt P28223); experiment: 5-hydroxytryptamine receptor 2A (HTR2A) small molecule antagonists, cell-based qHTS assay (AID 1963586); note: nearly all actives have a fitted effect of over 45% in size; note: potency is the fitted concentration of half-maximal effect
In short: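 Antagonist-mode intracellular calcium assay: DOI (4 nM) added after 5 min compound pre-incubation at room temperature to dye-loaded HTR2A-CHO cells. Fluorescence followed for 3 min, sampled every second.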

[9] = target: Muscarinic acetylcholine receptor M1 (Homo sapiens) (UniProt P11229); experiment: Cholinergic receptor muscarinic 1 (CHRM1) small molecule agonists, cell-based qHTS assay (AID 1963589); note: nearly all actives have a fitted effect of over 35% in size
In short: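 CHO cells stably expressing human CHRM1, seeded 18 h at 37 C/5% CO2, dye-loaded 1 h at 37 C, then given compound in agonist mode; intracellular calcium fluorescence read kinetically at 1 s intervals. Fifteen concentrations, three independent runs.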

[10] = target: Beta-2 adrenergic receptor (Homo sapiens) (UniProt P07550); experiment: Adrenergic beta2 receptor (ADRB2) small molecule antagonists, cell-based qHTS assay (AID 1963592); note: nearly all actives have a fitted effect of over 50% in size; note: potency is the fitted concentration of half-maximal effect; for activity change, negative = inhibition: series mostly up to about 92 µM
In short: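 Cells (CHO, stable ADRB2 overexpression) incubated 18-20hr at 37C; compounds added from DMSO; agonist mix (1nM isoproterenol, 100uM IBMX, 25uM Ro-20-1724) added; 0.5hr RT; d2-cAMP and anti-cAMP-cryptate added; 1hr RT; 665/615 nm read.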

[11] = target: D(2) dopamine receptor (Homo sapiens) (UniProt P14416); experiment: Dopamine D2 receptor (DRD2) small molecule agonists, cell-based qHTS assay (AID 1963594); note: nearly all actives have a fitted effect of over 35% in size
In short: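 cAMP accumulation in DRD2-HEK293 cells measured by HTRF after 1 h detection; compounds added 10 min before NKH477 (200nM […]) forskolin-analogue stimulation, 30 min at room temperature, with Ro20-1724 present at 0.1 mM final.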

[12] = target: D(2) dopamine receptor (Homo sapiens) (UniProt P14416); experiment: Dopamine D2 receptor (DRD2) small molecule antagonists, cell-based qHTS assay (AID 1963595; active = well fitted inhibition curve with a large enough effect in the signal ratio in the repeat runs, with a control signal flat; the % refers to the signal ratio; note: potency is the fitted concentration of half-maximal effect)
In short: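 Stable D2 receptor HEK293 line, 24 h after seeding. Compound preincubated 10 min, then quinpirole (12 nM) with forskolin analogue NKH477 (200 nM), 30 min, room temperature. Detection by time-resolved FRET of cAMP.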

[13] = p53 small molecule agonists, cell-based qHTS assay: qHTS cell viability counter screen (AID 1963581); note: nearly all actives have a fitted effect of over 45% in size
In short: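 p53RE-bla HCT-116 cells were exposed to compounds for 16 h at 37 C; after the beta-lactamase FRET read in the same wells, CellTiter-Glo was added and luminescence (intracellular ATP) read after 30 min at room temperature.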

[14] = target: 5-hydroxytryptamine receptor 2A (Homo sapiens) (UniProt P28223); experiment: 5-hydroxytryptamine receptor 2A (HTR2A) small molecule agonists, cell-based qHTS assay (AID 1963587); note: nearly all actives have a fitted effect of over 30% in size; note: potency is the fitted concentration of half-maximal effect
In short: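 Kinetic calcium-flux fluorescence (2 min, 1 sec intervals) after compound addition in agonist mode. HTR2A-CHO cells were cultured 18 h, then dye-loaded 1 h at 37 C.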

[15] = target: Muscarinic acetylcholine receptor M1 (Homo sapiens) (UniProt P11229); experiment: Cholinergic receptor muscarinic 1 (CHRM1) small molecule antagonists, cell-based qHTS assay (AID 1963588); note: nearly all actives have a fitted effect of over 40% in size
In short: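 CHRM1-CHO calcium-flux assay, antagonist mode. Cells were seeded 18 h, dye-loaded 1 h at 37 C and given compound for 5 min at RT, then acetylcholine was added at 50nM. FDSS fluorescence was read 3 min; 15 concentrations, three runs.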

[16] = cAMP Responsive Elements (CRE) small molecule antagonists, cell-based qHTS assay (AID 1963591; active = well fitted inhibition curve with a large enough effect in the signal ratio in the repeat runs, not every such curve was filed as active; the % refers to the signal ratio)
In short: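 CRE-bla HEK293T cells were plated 18 h at 37 °C/5% CO2, pinned with compound in DMSO, then stimulated with NKH477 at 0.25 uM final for 3 h. LiveBLAzer B/G FRET substrate was added and plates incubated 2 h at room temperature.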

[17] = p53 small molecule agonists, cell-based qHTS assay with rat liver microsomes: qHTS cell viability counter screen (AID 1963580); note: nearly all actives have a fitted effect of over 45% in size
In short: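 Intracellular ATP, by CellTiter-Glo luminescence, defines viability. HCT-116 p53RE-bla cells, 4,000 per well, were compound-treated in the presence of rat liver microsomes and NADPH for 16 h at 37 C.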

[18] = target: Beta-2 adrenergic receptor (Homo sapiens) (UniProt P07550); experiment: Adrenergic beta2 receptor (ADRB2) small molecule agonists, cell-based qHTS assay (AID 1963593);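 note: CHO cells stably overexpressing human ADRB2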
In short: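 CHO cells stably over-expressing ADRB2 were plated overnight at 37C, then dosed with compounds plus a stimulation mix containing 100uM IBMX and 25uM Ro-20-1724 for 0.5hr at room temperature. cAMP was measured by HTRF competition, 1hr.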

[19] = cAMP Responsive Elements (CRE) small molecule agonists, cell-based qHTS assay (AID 1963590)
In short: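 CRE-bla HEK 293T cells in DMEM with 10% dialyzed FBS, NEAA, pyruvate and 25 mM HEPES were plated 18 h at 37 C/5% CO2, then exposed to compounds in DMSO for 3 h before LiveBLAzer B/G FRET substrate addition.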
% is set by controls: 0 for no effect and ±100 for the full control effect.

Chain of Muscarinic acetylcholine receptor M1 (Homo sapiens) (P11229 whole entry, looked up): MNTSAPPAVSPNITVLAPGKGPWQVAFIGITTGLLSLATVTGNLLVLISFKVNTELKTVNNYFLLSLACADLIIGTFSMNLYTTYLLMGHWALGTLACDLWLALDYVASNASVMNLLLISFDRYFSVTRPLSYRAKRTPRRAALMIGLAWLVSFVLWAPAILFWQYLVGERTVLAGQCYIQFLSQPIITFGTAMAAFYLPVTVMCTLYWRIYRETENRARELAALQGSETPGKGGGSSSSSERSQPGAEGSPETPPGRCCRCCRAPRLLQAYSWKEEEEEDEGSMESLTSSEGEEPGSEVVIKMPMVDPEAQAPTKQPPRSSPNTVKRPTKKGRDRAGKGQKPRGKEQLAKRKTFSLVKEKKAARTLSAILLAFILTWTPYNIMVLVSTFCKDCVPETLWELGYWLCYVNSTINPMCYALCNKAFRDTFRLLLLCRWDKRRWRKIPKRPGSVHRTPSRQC
Chain of Beta-2 adrenergic receptor (Homo sapiens) (P07550 whole entry, looked up): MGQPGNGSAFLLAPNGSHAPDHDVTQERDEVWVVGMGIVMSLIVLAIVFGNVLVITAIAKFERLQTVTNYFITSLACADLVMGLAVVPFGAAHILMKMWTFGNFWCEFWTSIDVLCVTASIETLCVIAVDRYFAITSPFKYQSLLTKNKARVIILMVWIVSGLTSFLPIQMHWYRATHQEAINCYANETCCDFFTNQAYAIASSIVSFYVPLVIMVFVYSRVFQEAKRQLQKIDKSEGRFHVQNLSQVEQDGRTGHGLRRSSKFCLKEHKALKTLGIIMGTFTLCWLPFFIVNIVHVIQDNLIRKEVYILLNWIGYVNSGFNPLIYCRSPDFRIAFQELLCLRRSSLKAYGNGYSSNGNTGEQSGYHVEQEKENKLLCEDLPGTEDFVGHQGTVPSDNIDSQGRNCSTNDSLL
Chain of D(2) dopamine receptor (Homo sapiens) (P14416 whole entry, looked up): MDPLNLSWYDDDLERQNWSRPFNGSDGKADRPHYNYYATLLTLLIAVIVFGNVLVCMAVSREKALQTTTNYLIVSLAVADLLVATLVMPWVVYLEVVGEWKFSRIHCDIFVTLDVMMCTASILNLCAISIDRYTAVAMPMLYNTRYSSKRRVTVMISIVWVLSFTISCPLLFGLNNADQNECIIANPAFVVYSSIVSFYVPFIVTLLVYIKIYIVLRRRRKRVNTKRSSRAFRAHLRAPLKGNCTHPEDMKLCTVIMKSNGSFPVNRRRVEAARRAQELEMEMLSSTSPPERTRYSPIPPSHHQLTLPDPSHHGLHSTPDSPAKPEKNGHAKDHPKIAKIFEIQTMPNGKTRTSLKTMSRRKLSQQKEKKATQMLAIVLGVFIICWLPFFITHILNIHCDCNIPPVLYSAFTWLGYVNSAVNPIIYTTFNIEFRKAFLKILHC
Chain of 5-hydroxytryptamine receptor 2A (Homo sapiens) (P28223 whole entry, looked up): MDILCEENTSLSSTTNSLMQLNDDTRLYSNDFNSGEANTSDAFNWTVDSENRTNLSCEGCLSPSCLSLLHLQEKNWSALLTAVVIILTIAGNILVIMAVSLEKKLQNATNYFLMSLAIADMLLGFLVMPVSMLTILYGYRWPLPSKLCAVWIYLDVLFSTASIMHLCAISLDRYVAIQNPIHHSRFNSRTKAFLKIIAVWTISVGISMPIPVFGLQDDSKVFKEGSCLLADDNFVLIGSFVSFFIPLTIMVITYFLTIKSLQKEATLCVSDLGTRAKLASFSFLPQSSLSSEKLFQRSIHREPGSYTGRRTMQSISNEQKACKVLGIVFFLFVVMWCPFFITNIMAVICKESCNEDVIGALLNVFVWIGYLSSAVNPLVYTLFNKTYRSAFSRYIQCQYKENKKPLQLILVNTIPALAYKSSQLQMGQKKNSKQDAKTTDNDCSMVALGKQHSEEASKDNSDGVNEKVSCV
Chain of Gonadotropin-releasing hormone receptor (Homo sapiens) (P30968 whole entry, looked up): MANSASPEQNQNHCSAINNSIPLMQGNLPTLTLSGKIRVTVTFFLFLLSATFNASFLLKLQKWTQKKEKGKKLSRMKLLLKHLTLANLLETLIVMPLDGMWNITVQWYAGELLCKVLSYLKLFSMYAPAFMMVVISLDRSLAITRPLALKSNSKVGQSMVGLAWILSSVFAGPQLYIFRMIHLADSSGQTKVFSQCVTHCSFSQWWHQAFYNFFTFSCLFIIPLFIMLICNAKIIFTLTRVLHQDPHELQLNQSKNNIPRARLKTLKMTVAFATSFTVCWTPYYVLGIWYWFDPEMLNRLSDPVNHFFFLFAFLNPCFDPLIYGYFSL

Oc1ccc(Cl)cc1C1CCCC1
inactive: Potency [1] | Potency [2] | Potency [3] | Potency [4] | Potency [5] | Potency [7] | Potency [8] | Potency [9] | Potency [10] | Potency [11]
active: Potency [6] 36.3 µM | Potency [12] 61.1 µM

CO[Si](OC)(c1ccccc1)c1ccccc1
inactive: Potency [1] | Potency [2] | Potency [3] | Potency [4] | Potency [5] | Potency [6] | Potency [13] | Potency [7] | Potency [8] | Potency [14] | Potency [15] | Potency [9] | Potency [16] | Potency [10] | Potency [11] | Potency [12]

Oc1cc2c(cc1O)[C@H]1c3ccc(O)c(O)c3OC[C@@]1(O)C2
inactive: Potency [1] | Potency [2] | Potency [3] | Potency [4] | Potency [5] | Potency [6] | Potency [17] | Potency [13] | Potency [7] | Potency [8] | Potency [14] | Potency [9]

Nc1ccc2c(c1)CN1C(=O)c3ccccc3C1=N2
active: Potency [1] 0.13 µM | Potency [2] 6.57 µM | Potency [14] 10.4 µM
inactive: activation [4] 5.53% [at 13.5 µM] | activity change, negative = cytotoxicity [6] -28.3% [at 13.5 µM] | activity change, negative = cytotoxicity [17] -20.3% [at 13.5 µM] | activity, negative = inhibition [15] 0.434% [at 12.6 µM] | activity change, negative = inhibition [10] -18.2% [at 19 µM] | activation [18] 25.8% [at 19 µM] | activity change, negative = inhibition [12] -0.331% [at 18.9 µM]

Cc1ccc(Nc2nccc(N(C)c3ccc4c(C)n(C)nc4c3)n2)cc1S(N)(=O)=O
active: Potency [1] 4.22 µM | Potency [10] 26.6 µM
inactive: Potency [2] | Potency [3] | Potency [8] | Potency [14] | Potency [15] | Potency [9] | Potency [19] | Potency [12]

Nc1ccn(C2CO[C@H](CO)O2)c(=O)n1 (stereo partly specified)
active: Potency [2] 4.25 µM | Potency [3] 16.9 µM | Potency [14] 7.56 µM
inactive: Potency [1] | Potency [4] | Potency [5] | Potency [17] | Potency [13] | Potency [15] | Potency [19] | Potency [16] | Potency [10] | Potency [18] | Potency [11] | Potency [12]

O[C@@H](c1cc(C(F)(F)F)nc2c(C(F)(F)F)cccc12)[C@H]1CCCCN1
active: Potency [2] 16.9 µM | Potency [8] 3.65 µM | Potency [14] 10.7 µM
inactive: Potency [1] | Potency [3] | Potency [4] | Potency [5] | Potency [6] | Potency [17] | Potency [11] | Potency [12]
